Compound in the assay: C#CCNC(=O)CCSSCCC(=O)NCCc1ccc(C=O)c(C=O)c1
As to the kind of experiment: lysine labeling ratio R10:1 (500 µM / 50 µM probe), SILAC-ABPP in living cells; higher = lower intrinsic lysine reactivity toward the probe, active = 2 or less. Conditions: HeLa; probe concentrations 500 vs 50 µM. In outline:
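SILAC light and heavy living HeLa cells in PBS at room temperature were labelled with 50 µM or 500 µM of an alkyne-tagged, disulfide-linked lysine probe, with forward and reverse label swaps. Mixed lysates were clicked to biotin-azide, trypsin-digested, captured on neutravidin, DTT-released, alkylated and analysed by LC-MS/MS on a TIMS-TOF Pro. R is the filtered median high-probe/low-probe MS1 peptide ratio per lysine, then the median across forward and reverse replicates. Ratios are capped at 20.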
Sequence of UniProt P09496 (P09496 whole entry): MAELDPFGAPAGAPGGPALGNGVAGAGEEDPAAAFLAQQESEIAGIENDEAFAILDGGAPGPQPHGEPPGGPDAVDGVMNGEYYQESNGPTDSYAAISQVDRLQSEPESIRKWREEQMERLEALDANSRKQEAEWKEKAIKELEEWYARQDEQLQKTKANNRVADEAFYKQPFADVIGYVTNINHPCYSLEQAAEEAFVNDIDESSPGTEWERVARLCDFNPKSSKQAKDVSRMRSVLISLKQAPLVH
Sequence of UniProt P48960 (P48960 whole entry): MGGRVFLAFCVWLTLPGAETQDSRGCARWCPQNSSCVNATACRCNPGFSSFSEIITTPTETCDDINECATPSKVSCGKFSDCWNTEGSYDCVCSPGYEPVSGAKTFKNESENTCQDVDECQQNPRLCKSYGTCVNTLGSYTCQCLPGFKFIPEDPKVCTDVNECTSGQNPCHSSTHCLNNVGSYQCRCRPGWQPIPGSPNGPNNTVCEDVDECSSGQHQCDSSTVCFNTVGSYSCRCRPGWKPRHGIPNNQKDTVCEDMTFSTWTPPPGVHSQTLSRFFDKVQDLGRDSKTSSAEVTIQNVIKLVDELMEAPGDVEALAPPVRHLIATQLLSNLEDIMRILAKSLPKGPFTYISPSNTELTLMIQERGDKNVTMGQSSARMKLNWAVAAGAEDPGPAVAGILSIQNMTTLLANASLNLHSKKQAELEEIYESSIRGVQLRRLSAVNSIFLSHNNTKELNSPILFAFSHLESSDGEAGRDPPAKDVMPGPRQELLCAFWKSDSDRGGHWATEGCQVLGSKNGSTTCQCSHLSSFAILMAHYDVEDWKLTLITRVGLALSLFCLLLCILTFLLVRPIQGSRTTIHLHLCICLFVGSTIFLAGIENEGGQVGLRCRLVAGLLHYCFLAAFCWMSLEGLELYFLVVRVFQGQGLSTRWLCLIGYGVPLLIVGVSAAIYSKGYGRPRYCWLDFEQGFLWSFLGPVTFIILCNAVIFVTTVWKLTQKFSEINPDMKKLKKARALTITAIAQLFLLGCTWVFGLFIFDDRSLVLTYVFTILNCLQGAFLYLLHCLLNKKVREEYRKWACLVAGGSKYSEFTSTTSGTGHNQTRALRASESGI
Sequence of UniProt P17987 (P17987 whole entry): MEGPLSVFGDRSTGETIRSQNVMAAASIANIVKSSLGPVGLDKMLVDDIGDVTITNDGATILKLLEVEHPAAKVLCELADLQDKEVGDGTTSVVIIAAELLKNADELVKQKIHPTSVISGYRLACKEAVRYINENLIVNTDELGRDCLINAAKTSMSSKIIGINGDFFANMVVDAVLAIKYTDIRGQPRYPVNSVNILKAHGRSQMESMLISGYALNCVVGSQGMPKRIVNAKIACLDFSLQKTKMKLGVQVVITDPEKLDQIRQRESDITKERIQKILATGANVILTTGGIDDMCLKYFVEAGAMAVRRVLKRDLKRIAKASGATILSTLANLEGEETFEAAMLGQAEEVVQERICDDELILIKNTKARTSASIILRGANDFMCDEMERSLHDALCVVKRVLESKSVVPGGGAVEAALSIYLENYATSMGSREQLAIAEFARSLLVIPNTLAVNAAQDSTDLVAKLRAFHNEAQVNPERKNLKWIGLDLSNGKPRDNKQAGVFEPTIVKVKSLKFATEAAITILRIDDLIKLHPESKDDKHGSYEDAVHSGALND
Sequence of UniProt P54289 (P54289 whole entry): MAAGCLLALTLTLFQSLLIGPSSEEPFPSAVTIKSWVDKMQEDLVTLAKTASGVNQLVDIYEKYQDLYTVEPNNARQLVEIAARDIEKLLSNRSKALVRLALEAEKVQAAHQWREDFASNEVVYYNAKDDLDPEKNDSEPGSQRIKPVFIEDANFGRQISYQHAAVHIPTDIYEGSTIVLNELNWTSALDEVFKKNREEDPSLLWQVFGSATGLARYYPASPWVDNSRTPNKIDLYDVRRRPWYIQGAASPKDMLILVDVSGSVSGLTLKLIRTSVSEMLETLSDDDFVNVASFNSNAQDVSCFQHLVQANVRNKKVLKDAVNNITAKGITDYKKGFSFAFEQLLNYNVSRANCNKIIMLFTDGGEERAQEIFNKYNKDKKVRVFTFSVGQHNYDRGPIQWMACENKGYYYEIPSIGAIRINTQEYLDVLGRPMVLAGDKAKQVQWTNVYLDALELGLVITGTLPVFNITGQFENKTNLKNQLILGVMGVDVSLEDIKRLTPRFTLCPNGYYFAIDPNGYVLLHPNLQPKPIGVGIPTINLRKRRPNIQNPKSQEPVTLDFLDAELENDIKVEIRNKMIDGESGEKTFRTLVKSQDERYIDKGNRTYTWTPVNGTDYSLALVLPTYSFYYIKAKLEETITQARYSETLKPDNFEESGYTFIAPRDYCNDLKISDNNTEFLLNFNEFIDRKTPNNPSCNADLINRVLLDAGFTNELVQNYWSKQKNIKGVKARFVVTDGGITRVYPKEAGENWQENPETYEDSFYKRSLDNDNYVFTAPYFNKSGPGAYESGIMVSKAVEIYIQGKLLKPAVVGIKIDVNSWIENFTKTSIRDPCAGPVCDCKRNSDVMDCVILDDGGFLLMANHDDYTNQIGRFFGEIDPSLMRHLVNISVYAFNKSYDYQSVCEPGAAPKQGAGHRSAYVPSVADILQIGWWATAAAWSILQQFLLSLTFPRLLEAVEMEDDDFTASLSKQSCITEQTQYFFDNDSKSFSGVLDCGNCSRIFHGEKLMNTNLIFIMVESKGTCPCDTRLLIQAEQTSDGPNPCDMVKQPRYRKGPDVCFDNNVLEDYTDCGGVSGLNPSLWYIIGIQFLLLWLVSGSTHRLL
Sequence of UniProt Q14210 (Q14210 whole entry): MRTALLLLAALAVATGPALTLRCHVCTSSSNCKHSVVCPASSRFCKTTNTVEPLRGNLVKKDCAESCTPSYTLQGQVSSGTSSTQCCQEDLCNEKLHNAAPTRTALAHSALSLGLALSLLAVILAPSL
Sequence of UniProt Q6YHK3 (Q6YHK3 whole entry): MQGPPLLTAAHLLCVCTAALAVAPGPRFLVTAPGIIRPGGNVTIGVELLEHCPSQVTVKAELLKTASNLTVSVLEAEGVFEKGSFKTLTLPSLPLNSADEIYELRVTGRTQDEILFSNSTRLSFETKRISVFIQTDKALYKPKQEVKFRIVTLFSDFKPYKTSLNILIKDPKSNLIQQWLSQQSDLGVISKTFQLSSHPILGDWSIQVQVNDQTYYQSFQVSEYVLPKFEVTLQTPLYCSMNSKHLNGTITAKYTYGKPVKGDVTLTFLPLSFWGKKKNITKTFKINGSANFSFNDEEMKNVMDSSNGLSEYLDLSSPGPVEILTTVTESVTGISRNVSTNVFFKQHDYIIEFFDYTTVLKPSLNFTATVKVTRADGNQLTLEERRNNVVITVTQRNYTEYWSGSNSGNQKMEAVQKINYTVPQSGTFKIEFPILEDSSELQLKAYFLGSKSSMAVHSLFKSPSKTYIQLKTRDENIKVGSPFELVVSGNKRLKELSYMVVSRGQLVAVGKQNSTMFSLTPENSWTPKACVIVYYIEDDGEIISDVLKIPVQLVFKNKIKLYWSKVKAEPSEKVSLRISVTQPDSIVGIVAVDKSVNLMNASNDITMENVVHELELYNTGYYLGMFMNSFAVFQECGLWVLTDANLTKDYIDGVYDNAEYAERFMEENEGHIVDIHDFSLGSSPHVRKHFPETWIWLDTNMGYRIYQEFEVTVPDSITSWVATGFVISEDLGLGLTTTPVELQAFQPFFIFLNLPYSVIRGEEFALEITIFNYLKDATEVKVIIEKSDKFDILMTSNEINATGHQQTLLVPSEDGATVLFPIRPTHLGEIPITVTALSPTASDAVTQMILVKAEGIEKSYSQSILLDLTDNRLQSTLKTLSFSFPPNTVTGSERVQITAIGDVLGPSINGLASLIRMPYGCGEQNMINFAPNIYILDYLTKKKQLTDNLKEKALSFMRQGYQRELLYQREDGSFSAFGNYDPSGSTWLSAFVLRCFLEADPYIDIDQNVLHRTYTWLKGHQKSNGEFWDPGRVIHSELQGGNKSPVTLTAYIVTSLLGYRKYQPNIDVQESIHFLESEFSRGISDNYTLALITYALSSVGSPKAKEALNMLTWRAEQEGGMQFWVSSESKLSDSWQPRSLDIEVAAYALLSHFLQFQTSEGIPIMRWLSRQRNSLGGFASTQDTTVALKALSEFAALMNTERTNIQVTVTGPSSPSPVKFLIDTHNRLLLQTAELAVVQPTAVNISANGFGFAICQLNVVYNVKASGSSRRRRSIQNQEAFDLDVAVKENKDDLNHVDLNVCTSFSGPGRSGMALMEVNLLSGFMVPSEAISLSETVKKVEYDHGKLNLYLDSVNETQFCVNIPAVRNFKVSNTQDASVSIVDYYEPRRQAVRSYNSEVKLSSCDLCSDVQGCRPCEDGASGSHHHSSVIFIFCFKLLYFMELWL
Sequence of UniProt Q8NFJ5 (Q8NFJ5 whole entry): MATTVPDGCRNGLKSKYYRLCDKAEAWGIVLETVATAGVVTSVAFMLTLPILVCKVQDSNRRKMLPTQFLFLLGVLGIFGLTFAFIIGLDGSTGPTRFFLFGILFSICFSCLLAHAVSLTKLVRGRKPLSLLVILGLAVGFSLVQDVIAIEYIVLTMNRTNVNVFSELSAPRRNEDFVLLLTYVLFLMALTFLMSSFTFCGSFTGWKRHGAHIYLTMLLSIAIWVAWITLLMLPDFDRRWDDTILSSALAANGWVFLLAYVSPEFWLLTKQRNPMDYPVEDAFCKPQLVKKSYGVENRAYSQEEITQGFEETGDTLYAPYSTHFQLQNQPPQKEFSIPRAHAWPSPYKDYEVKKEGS
Sequence of UniProt P54851 (P54851 whole entry): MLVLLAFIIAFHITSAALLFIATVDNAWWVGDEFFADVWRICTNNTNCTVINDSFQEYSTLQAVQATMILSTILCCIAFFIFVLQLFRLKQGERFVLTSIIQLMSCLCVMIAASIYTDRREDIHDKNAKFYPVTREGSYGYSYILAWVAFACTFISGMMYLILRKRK
For the target “TCP1 (lysine site: K400) (UniProt P17987)”, the “lysine labeling ratio R10:1” value is 2.68 (inactive).

As to “CACNA2D1 (lysine site: K146) (UniProt P54289)”, the “lysine labeling ratio R10:1” value was 5.1 (inactive).

For the target UniProt P62829 (lysine site: K13), the “lysine labeling ratio R10:1” value is 5.2 (inactive).

For the target UniProt Q8IWU5 (lysine site: K443), the “lysine labeling ratio R10:1” value was 1.5 (active).

As to “DSG2 (lysine site: K72) (UniProt Q14126)”, the “lysine labeling ratio R10:1” value is 2.67 (inactive).

As for UniProt Q9NY47 (lysine site: K270), the “lysine labeling ratio R10:1” value is 2.85 (inactive).

Take UniProt P54851 (lysine site: K129): the “lysine labeling ratio R10:1” value was 4.76 (inactive).

For the target “FLNA (lysine site: K916) (UniProt P21333)”, the “lysine labeling ratio R10:1” value is 1.76 (active).

Turning to “CLTA (lysine site: K141) (UniProt P09496)”, the “lysine labeling ratio R10:1” value is 2.25 (inactive).

As to “LY6D (lysine site: K46) (UniProt Q14210)”, the “lysine labeling ratio R10:1” value is 1.33 (active).

On to “ITGA2 (lysine site: K603) (UniProt P17301)”, for which the “lysine labeling ratio R10:1” value was 1.54 (active).

Turning to “GPRC5A (lysine site: K16) (UniProt Q8NFJ5)”, the “lysine labeling ratio R10:1” value is 6.52 (inactive).

Take “CD97 (lysine site: K483) (UniProt P48960)”: the “lysine labeling ratio R10:1” value was 5.15 (inactive).

As for “NUCB2 (lysine site: K171) (UniProt P80303)”, the “lysine labeling ratio R10:1” value was 2.34 (inactive).

Turning to “SPTAN1 (lysine site: K190) (UniProt Q13813)”, the “lysine labeling ratio R10:1” value is 4.11 (inactive).

For the target “CD109 (lysine site: K1022) (UniProt Q6YHK3)”, the “lysine labeling ratio R10:1” value is 0.98 (active).

For “RTN3 (lysine site: K998) (UniProt O95197)”, the “lysine labeling ratio R10:1” value is 4.14 (inactive).

(Values after the supplement of paper PMC11001985.)
